Assay results published in ChEMBL document CHEMBL1961873, “Compounds: GSK PKIS; Assays: Nanosyn kinase panel” (2012).

Key:
[1] = biological target: Sphingosine kinase 1 (Homo sapiens) (UniProt Q9NYA1); settings: at 1 µM;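 note: mean SPHK1 inhibition value reported from the GSK PKIS kinase panel screen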
[2] = biological target: T1, Sphingosine kinase 2 (Homo sapiens) (UniProt Q9NRA0); settings: at 0.1 µM
T1 sequence (whole entry): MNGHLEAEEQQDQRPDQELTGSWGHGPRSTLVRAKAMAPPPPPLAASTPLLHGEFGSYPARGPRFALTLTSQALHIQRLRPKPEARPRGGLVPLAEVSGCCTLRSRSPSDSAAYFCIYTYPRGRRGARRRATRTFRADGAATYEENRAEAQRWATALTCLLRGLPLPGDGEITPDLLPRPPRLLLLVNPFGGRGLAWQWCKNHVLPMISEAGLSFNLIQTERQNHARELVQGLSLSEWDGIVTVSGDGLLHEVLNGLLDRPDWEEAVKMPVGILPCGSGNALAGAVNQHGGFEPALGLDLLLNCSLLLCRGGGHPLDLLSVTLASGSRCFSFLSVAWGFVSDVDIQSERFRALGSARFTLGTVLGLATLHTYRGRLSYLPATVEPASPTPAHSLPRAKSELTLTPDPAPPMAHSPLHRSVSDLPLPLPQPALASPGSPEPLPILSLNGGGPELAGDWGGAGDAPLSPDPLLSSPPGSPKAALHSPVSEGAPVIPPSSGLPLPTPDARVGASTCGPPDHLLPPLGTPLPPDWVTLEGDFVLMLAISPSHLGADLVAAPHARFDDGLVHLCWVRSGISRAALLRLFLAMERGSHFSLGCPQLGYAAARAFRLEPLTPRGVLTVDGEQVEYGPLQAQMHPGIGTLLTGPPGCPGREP

[3] = biological target: T1, Sphingosine kinase 2 (Homo sapiens); settings: at 1 µM
[4] = biological target: Casein kinase II subunit alpha (Homo sapiens) (UniProt P68400); settings: at 0.1 µM
Casein kinase II subunit alpha (Homo sapiens), sequence (P68400 whole entry, looked up): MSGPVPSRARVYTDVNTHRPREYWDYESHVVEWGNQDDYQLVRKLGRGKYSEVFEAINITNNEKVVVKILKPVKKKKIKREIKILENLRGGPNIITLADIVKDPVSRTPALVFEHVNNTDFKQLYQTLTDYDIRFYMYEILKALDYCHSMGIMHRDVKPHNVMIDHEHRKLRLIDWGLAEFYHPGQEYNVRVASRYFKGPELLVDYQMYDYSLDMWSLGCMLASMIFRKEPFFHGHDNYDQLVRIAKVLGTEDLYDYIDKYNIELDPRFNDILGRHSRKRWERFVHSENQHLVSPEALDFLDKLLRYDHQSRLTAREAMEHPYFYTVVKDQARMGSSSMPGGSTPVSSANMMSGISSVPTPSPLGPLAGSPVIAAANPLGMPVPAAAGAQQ

[5] = biological target: Casein kinase II subunit alpha (Homo sapiens) (UniProt P68400); settings: at 1 µM
[6] = biological target: T2, Inhibitor of nuclear factor kappa-B kinase subunit alpha (Homo sapiens) (UniProt O15111); settings: at 0.1 µM
T2 sequence (whole entry): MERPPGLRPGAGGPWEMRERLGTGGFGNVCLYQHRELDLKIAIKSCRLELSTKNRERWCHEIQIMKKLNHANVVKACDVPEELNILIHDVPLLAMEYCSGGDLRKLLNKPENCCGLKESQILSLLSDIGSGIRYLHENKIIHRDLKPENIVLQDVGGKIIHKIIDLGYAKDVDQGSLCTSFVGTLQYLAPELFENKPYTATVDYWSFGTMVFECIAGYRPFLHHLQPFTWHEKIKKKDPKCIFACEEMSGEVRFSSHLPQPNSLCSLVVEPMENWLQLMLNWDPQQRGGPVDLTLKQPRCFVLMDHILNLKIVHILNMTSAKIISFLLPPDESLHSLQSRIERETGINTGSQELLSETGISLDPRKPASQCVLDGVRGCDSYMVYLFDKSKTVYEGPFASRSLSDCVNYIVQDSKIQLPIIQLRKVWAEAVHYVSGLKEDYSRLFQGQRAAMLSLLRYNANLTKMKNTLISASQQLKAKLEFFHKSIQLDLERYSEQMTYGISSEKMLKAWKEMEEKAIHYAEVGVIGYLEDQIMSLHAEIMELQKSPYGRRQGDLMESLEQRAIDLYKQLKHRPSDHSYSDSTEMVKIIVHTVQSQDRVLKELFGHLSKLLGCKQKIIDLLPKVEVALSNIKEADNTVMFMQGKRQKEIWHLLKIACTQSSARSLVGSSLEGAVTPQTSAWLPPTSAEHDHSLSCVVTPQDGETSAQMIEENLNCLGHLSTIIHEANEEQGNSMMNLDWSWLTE

[7] = biological target: T2, Inhibitor of nuclear factor kappa-B kinase subunit alpha (Homo sapiens); settings: at 1 µM
[8] = biological target: T3, Inhibitor of nuclear factor kappa-B kinase subunit beta (Homo sapiens) (UniProt O14920); settings: at 0.1 µM
T3 sequence (whole entry): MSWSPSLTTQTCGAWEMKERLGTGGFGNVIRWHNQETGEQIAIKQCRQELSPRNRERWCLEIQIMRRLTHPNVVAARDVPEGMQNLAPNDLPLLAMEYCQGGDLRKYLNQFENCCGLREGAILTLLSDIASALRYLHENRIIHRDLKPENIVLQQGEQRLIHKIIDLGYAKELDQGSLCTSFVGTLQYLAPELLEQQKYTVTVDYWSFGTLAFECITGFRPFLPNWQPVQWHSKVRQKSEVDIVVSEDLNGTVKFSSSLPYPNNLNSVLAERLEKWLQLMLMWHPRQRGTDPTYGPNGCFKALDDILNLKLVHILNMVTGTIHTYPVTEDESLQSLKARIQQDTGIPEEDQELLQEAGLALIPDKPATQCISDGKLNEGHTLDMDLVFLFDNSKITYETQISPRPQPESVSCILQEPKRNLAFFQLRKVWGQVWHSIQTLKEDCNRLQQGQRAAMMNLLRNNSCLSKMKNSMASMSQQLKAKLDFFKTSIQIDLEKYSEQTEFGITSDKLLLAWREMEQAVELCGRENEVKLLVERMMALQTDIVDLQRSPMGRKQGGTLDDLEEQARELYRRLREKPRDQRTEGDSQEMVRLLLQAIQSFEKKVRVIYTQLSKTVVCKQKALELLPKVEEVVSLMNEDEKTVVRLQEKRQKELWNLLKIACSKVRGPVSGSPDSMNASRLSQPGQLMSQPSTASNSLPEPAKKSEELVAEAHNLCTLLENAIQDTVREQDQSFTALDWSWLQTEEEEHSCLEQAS

[9] = biological target: T3, Inhibitor of nuclear factor kappa-B kinase subunit beta (Homo sapiens); settings: at 1 µM
[10] = biological target: T4, Inhibitor of nuclear factor kappa-B kinase subunit epsilon (Homo sapiens) (UniProt Q14164); settings: at 0.1 µM
T4 sequence (whole entry): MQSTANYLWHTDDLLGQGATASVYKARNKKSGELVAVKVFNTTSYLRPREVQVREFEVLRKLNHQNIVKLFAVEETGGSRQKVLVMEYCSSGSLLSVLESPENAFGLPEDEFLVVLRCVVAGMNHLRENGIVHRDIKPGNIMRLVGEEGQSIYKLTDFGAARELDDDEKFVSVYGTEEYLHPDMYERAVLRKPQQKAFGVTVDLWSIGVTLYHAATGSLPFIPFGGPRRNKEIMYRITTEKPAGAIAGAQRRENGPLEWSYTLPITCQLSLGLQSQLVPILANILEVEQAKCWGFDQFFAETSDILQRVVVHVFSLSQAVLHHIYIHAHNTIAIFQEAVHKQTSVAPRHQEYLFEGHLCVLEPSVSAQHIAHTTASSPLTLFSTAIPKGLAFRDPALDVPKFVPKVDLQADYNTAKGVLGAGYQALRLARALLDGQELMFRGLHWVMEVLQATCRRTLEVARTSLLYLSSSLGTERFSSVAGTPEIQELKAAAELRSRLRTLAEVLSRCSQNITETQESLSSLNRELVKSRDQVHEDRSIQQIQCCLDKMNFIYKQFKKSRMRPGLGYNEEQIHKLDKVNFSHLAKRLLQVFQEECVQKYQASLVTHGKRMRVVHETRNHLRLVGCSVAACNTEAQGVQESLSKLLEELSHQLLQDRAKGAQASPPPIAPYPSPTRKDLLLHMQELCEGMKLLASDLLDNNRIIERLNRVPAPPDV

[11] = biological target: T4, Inhibitor of nuclear factor kappa-B kinase subunit epsilon (Homo sapiens); settings: at 1 µM
[12] = biological target: T5, Serine/threonine-protein kinase Nek1 (Homo sapiens) (UniProt Q96PY6); settings: at 0.1 µM
T5 sequence (whole entry): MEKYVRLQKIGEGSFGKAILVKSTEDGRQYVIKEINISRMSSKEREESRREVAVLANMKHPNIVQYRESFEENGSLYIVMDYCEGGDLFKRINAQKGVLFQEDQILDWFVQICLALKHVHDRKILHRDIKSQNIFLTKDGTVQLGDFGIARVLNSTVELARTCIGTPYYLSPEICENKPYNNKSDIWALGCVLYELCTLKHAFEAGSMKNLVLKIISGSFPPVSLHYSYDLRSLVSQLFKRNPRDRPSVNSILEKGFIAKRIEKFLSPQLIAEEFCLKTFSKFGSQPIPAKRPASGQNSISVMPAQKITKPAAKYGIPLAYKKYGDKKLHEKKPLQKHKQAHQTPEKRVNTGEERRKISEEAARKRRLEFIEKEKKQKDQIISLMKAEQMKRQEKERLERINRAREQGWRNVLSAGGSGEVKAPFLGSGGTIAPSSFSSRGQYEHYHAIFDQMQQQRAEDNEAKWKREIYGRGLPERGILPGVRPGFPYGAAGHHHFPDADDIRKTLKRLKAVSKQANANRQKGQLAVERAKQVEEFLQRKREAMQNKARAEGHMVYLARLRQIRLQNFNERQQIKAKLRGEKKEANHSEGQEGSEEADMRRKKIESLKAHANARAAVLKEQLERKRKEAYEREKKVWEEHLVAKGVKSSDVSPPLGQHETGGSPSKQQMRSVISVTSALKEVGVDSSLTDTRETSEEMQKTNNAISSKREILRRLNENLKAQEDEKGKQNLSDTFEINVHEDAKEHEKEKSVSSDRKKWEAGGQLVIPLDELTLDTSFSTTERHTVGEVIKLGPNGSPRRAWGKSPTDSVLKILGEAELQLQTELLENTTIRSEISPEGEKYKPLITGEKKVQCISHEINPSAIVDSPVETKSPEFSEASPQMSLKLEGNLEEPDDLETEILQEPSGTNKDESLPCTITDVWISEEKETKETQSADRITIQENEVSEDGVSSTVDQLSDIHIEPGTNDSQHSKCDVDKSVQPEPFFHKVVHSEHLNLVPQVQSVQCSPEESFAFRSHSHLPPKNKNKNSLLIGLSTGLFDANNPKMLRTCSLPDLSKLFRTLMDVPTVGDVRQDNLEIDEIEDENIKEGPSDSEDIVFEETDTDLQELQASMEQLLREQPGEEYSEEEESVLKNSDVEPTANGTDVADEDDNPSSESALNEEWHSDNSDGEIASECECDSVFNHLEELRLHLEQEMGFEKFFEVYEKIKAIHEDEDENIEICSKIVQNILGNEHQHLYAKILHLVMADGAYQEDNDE

[13] = biological target: T5, Serine/threonine-protein kinase Nek1 (Homo sapiens); settings: at 1 µM
[14] = biological target: T6, Serine/threonine-protein kinase Nek2 (Homo sapiens) (UniProt P51955); settings: at 0.1 µM
T6 sequence (whole entry): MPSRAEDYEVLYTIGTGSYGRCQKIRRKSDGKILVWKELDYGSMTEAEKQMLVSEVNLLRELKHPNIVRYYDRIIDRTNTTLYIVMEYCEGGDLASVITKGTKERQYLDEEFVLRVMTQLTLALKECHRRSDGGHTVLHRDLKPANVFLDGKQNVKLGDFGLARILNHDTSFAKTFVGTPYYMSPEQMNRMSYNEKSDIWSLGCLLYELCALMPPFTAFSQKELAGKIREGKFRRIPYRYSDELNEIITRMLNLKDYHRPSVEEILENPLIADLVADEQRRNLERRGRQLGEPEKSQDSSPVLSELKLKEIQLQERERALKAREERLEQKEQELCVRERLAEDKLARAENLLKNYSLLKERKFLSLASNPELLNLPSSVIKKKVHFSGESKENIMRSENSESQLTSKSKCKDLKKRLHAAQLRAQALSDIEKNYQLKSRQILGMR

[15] = biological target: T6, Serine/threonine-protein kinase Nek2 (Homo sapiens); settings: at 1 µM
[16] = biological target: Serine/threonine-protein kinase Nek6 (Homo sapiens) (UniProt Q9HC98); settings: at 0.1 µM
Serine/threonine-protein kinase Nek6 (Homo sapiens), sequence (Q9HC98 whole entry): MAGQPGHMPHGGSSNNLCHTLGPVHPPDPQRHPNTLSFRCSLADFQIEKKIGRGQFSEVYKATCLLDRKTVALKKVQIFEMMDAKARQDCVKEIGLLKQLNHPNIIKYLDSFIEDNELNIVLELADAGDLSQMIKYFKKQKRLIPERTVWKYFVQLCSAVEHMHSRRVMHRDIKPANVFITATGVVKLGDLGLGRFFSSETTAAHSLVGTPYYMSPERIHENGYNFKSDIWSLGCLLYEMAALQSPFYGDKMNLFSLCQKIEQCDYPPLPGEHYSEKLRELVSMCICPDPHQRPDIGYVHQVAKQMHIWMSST

[17] = biological target: Serine/threonine-protein kinase Nek6 (Homo sapiens) (UniProt Q9HC98); settings: at 1 µM
[18] = biological target: Serine/threonine-protein kinase Nek7 (Homo sapiens) (UniProt Q8TDX7); settings: at 0.1 µM
Serine/threonine-protein kinase Nek7 (Homo sapiens), sequence (Q8TDX7 whole entry, looked up): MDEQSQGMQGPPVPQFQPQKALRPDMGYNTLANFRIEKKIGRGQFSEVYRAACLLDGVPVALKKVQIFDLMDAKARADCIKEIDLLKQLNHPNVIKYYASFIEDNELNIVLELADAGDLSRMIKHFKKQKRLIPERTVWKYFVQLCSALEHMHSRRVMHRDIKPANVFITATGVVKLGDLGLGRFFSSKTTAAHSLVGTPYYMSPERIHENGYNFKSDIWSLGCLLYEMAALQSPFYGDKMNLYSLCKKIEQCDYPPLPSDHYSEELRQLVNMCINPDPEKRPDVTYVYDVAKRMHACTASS

[19] = biological target: Serine/threonine-protein kinase Nek7 (Homo sapiens) (UniProt Q8TDX7); settings: at 1 µM
[20] = biological target: T7, Serine/threonine-protein kinase Nek9 (Homo sapiens) (UniProt Q8TD19); settings: at 0.1 µM;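 note: reported value is the mean percent inhibition of NEK9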
T7 sequence (whole entry): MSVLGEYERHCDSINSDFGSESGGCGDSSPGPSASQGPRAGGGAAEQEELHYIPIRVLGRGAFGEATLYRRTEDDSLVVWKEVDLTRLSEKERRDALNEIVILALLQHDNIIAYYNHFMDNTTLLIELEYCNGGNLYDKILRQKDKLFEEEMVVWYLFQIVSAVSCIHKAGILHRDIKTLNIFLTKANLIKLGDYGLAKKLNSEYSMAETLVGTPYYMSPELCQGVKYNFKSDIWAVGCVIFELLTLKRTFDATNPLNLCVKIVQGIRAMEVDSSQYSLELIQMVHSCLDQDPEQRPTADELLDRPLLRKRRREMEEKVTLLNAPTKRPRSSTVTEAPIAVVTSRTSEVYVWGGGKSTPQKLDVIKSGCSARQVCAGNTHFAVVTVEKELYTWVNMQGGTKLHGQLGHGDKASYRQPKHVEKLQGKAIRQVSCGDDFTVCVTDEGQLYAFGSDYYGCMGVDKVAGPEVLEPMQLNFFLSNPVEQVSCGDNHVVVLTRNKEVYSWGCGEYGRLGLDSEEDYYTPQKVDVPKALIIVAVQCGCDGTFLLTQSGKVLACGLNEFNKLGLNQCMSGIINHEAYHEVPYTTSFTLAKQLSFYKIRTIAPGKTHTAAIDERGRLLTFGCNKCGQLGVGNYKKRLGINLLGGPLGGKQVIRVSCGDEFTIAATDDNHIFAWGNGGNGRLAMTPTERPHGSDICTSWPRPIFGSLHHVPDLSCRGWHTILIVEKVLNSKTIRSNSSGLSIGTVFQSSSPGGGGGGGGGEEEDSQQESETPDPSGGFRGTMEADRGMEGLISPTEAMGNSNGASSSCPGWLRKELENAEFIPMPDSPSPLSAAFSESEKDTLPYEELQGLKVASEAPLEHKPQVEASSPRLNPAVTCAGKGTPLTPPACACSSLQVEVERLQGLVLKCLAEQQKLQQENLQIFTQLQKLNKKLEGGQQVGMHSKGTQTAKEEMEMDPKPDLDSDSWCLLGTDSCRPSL

Sphingosine kinase 1 (Homo sapiens), sequence (Q9NYA1 whole entry): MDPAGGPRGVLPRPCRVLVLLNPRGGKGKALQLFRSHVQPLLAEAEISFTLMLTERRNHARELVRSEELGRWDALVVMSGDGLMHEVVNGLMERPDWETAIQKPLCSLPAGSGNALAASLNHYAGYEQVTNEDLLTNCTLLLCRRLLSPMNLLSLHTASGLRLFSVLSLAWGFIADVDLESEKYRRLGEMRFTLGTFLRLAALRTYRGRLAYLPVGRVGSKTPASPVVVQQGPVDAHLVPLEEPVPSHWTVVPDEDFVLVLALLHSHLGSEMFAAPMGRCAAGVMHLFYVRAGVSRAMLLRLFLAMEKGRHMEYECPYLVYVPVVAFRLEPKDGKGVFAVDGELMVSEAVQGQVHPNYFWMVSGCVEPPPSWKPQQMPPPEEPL

Compound	inhibition [1] [%]	inhibition [2] [%]	inhibition [3] [%]	inhibition [4] [%]	inhibition [5] [%]	inhibition [6] [%]	inhibition [7] [%]	inhibition [8] [%]	inhibition [9] [%]	inhibition [10] [%]	inhibition [11] [%]	inhibition [12] [%]	inhibition [13] [%]	inhibition [14] [%]	inhibition [15] [%]	inhibition [16] [%]	inhibition [17] [%]	inhibition [18] [%]	inhibition [19] [%]	inhibition [20] [%]
O=C1Nc2ccccc2/C1=C/Nc1ccc(-n2cncn2)cc1	-4.72	-0.36	1.3	7.12	12.8	11.8	2.05	9.35	11.4	7.57	16.4	2.46	5.21	4.4	4.16	4.59	7.54	5.44	4.4	5.79
c1ccc(Oc2ccc(Nc3ncc(-c4ccccc4)o3)cc2)cc1	0.89	3.77	-0.07	3.77	5.82	5.9	-0.96	1.69	-1.75	1.29	3.43	0.18	1.89	1.83	1.51	-0.2	0.96	–	1.97	0.25
CS(=O)(=O)CCNCc1ccc(-c2ccc3ncnc(Nc4ccc(OCc5ccccc5)c(Br)c4)c3c2)o1	-1.39	-0.25	-1.58	13.7	5.24	3.37	1.56	9.38	11	6.98	4.71	1.95	1.93	5.02	3.81	4.55	3.89	3.08	5.42	6.05
